Experimental findings from PubChem BioAssay (NCI) are described below.

Test systems include HCT-15 colon; HT29 colon; SNB-75 CNS; SNB-19 CNS; U251 CNS; PC-3 prostate; SK-MEL-5 melanoma; UACC-62 melanoma; LOX IMVI melanoma; SK-MEL-28 melanoma; SK-MEL-2 melanoma; EKVX NSCLC; SN12C renal; UO-31 renal; TK-10 renal; ACHN renal; CAKI-1 renal; CCRF-CEM leukemia; MOLT-4 leukemia.
Test in all cases: NCI-60 one-dose screen, 48 h (100 = growth as untreated, 0 = no growth, -100 = all killed)
Holding throughout (conditions): 10 µM unless noted

Each structure is given as a SMILES string. Compounds without any hit were thinned out: in the full panel of roughly 83,000, 20% have a hit.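 Plates (96-well) were seeded with cells, treated with compound at one concentration, and incubated for 48 hours before percent growth was determined.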 Unmarked numbers belong to inactive results. Active and inactive are the calls of the source. The calls were made as follows: active = growth percent below 10; inactive = the rest.

With `Cn1ccnc1C(=O)/C=C/c1ccc(CC(=O)Nc2ccc(Cl)cc2)cc1`, the growth in the test on HCT-15 colon is 5.48% (active); in the test with HT29 colon it was 3.03% (active); in the test on SNB-75 CNS, 11.8%; with SNB-19 CNS, 6.66% (active); with U251 CNS it was 6.28% (active); with PC-3 prostate, 32.7%. Besides, the growth with SK-MEL-5 melanoma was 33.3%; with UACC-62 melanoma, 35%; in the test with LOX IMVI melanoma, 13.1%; in the test with SK-MEL-28 melanoma, 70.9%; in the test on SK-MEL-2 melanoma, 89.7%; in the test with EKVX NSCLC it was 40.6%. For the same molecule, the growth in the test with SN12C renal is 2.21% (active); in the test on UO-31 renal it was 23.3%; with TK-10 renal, 27%; in the test on ACHN renal it was 49.8%; in the test with CAKI-1 renal, 34.7%; in the test with CCRF-CEM leukemia it was 4.18% (active). Further, the growth in the test with MOLT-4 leukemia was 5.64% (active).
For the molecule `CC(=O)Nc1cccc(-c2ccc3c(c2)NC(=O)/C3=C\c2ccc[nH]2)c1`, the growth was 27.2% with HCT-15 colon; 25.6% with HT29 colon; 53.3% in the test with SNB-75 CNS; 69.1% in the test on SNB-19 CNS; 45.6% with U251 CNS; 63.8% in the test with PC-3 prostate. Besides, the growth was 61.1% in the test on SK-MEL-5 melanoma; 48.5% in the test with UACC-62 melanoma; 35.9% in the test with LOX IMVI melanoma; 68.3% with SK-MEL-28 melanoma; 54.7% with SK-MEL-2 melanoma; 35% with EKVX NSCLC. The growth in the test on SN12C renal was 56.6%; in the test with UO-31 renal, 25.9%; in the test with TK-10 renal, 43.2%; with ACHN renal it was 33.8%; in the test on CAKI-1 renal it was 33%; with CCRF-CEM leukemia, 27%. Further, in the test on MOLT-4 leukemia, the growth was 29.4%.
On to `NS(=O)(=O)c1ccc(CCn2c(SCC(=O)c3ccc(Cl)cc3)nc3ccccc3c2=O)cc1`, for which the growth was 98.2% in the test on HCT-15 colon; 102% in the test with HT29 colon; 90.2% in the test with SNB-75 CNS; 102% in the test on SNB-19 CNS; 109% in the test on U251 CNS; 98.2% with PC-3 prostate. Also, the growth in the test with SK-MEL-5 melanoma is 104%; in the test on UACC-62 melanoma it was 98.9%; with LOX IMVI melanoma, 96.8%; in the test with SK-MEL-28 melanoma, 113%; in the test with SK-MEL-2 melanoma, 107%; in the test with EKVX NSCLC, 98.9%. Besides, the growth was 101% in the test on SN12C renal; 84.5% in the test with UO-31 renal; 97.2% in the test with TK-10 renal; 99.9% in the test with ACHN renal; 89.7% in the test with CAKI-1 renal; 97.8% in the test with CCRF-CEM leukemia. Further, the growth in the test with MOLT-4 leukemia was 97.6%.
For the molecule `O=C(Nc1ccc(Cl)cc1)c1cc(NCc2cc(O)ccc2O)ccc1O`, the growth with HCT-15 colon was 68.5%; with HT29 colon, 88.6%; in the test on SNB-75 CNS, 101%; in the test on SNB-19 CNS it was 91.4%; in the test with U251 CNS it was 71.8%; in the test on PC-3 prostate, 45.2%. The growth in the test on SK-MEL-5 melanoma was 82.9%; with UACC-62 melanoma, 65.5%; in the test on LOX IMVI melanoma, 84.3%; with SK-MEL-28 melanoma, 99.2%; in the test on SK-MEL-2 melanoma, 78.8%; in the test with EKVX NSCLC, 94.1%. The growth in the test on SN12C renal is 76.1%; in the test on UO-31 renal it was 52.2%; with TK-10 renal, 97.3%; in the test with ACHN renal, 89.6%; with CAKI-1 renal, 99.5%; with CCRF-CEM leukemia, 5.54% (active). The growth in the test on MOLT-4 leukemia was 59.8%.
For the molecule `CCCNC(=O)Oc1ccc(/C(=C(\C)c2ccccc2)c2ccc(OCCCN(C)C)cc2)cc1`, the growth was 38.7% in the test with HCT-15 colon; 5.5% (active) with HT29 colon; 86.2% in the test with SNB-75 CNS; 84.9% with SNB-19 CNS; 68.8% with U251 CNS; 71.7% with PC-3 prostate. Moreover, the growth in the test with SK-MEL-5 melanoma is 86.2%; in the test with UACC-62 melanoma, 54.2%; in the test on LOX IMVI melanoma, 75.6%; in the test with SK-MEL-28 melanoma it was 70.8%; in the test on SK-MEL-2 melanoma it was 92.6%; with EKVX NSCLC it was 80.1%. The growth was 77.4% in the test with SN12C renal; 50% in the test with UO-31 renal; 84.8% with TK-10 renal; 93.3% with ACHN renal; 83.4% with CAKI-1 renal; 75.7% with CCRF-CEM leukemia. Further, the growth in the test on MOLT-4 leukemia is 66.5%.
Take `CCCCCCCCCCCCCCCC[N+]1(C)CCN(SN2CC[N+](C)(CCCCCCCCCCCCCCCC)CC2)CC1`: the growth with HCT-15 colon was 54.2%; with HT29 colon, 19.7%; in the test with SNB-75 CNS, 50.3%; with SNB-19 CNS, 29.3%; in the test on U251 CNS, 23.2%; in the test on PC-3 prostate, 33%. Also, the growth is 95.4% in the test on SK-MEL-5 melanoma; 72.8% with UACC-62 melanoma; 34.1% in the test on LOX IMVI melanoma; 98.4% with SK-MEL-28 melanoma; 95.9% in the test on SK-MEL-2 melanoma; 82.3% in the test on EKVX NSCLC. In addition, the growth in the test on SN12C renal was 72.5%; with UO-31 renal, 76.9%; with TK-10 renal, 53.3%; with ACHN renal, 66.2%; in the test with CAKI-1 renal it was 43.4%; with CCRF-CEM leukemia, 48.1%. Besides, in the test on MOLT-4 leukemia, the growth is 57.1%.
On to `COc1ccc(C(=O)Nc2cccc(C3CCc4c(cc(OC)c(OC)c4OC)O3)c2)cc1` (configuration not stated), for which the growth in the test on HCT-15 colon was 30.2%; in the test with HT29 colon, 17.6%; in the test on SNB-75 CNS it was 26.3%; with SNB-19 CNS, 53.3%; in the test with U251 CNS, 36.4%; in the test on PC-3 prostate, 49.3%. For the same molecule, the growth is 60.2% in the test on SK-MEL-5 melanoma; 38.7% in the test with UACC-62 melanoma; 50.3% in the test on LOX IMVI melanoma; 61.4% with SK-MEL-28 melanoma; 37.9% with SK-MEL-2 melanoma; 54.7% with EKVX NSCLC. Further, the growth in the test with SN12C renal was 69.6%; in the test on UO-31 renal, 53.9%; in the test on TK-10 renal it was 80.8%; with ACHN renal, 68.9%; in the test with CAKI-1 renal it was 54.3%; in the test with CCRF-CEM leukemia, 36.5%. The growth with MOLT-4 leukemia was 22.5%.
Turning to `COc1cc(F)c(/C=C/c2cc(/C=C/c3cc(OC)c(OC)cc3F)on2)cc1OC`, the growth in the test with HCT-15 colon is 82.1%; in the test on HT29 colon, 77.9%; in the test with SNB-75 CNS, 98.2%; with SNB-19 CNS it was 76.8%; in the test with U251 CNS it was 83.1%; in the test with PC-3 prostate, 74%. In addition, the growth in the test on SK-MEL-5 melanoma is 91.9%; with UACC-62 melanoma, 66.1%; in the test with LOX IMVI melanoma, 81.9%; in the test with SK-MEL-28 melanoma it was 82.7%; in the test on SK-MEL-2 melanoma, 76.3%; in the test on EKVX NSCLC it was 102%. Moreover, the growth with SN12C renal was 91.6%; with UO-31 renal it was 91.2%; with TK-10 renal, 100%; in the test with ACHN renal, 80%; with CAKI-1 renal, 90.1%; with CCRF-CEM leukemia it was 91.9%. Besides, the growth in the test with MOLT-4 leukemia was 91.1%.
